Source: PubChem BioAssay (Tox21)
“And” between values parts separate entries of the source, which are not always exact repeats. Equal values may be shown once. Results filed as inconclusive are left out. Entries that show only a call come without a potency. Some compounds were tested as several samples or in several runs, with calls that do not always agree. The source made the active and inactive calls. Calls come from the whole dose curve.

target: Retinoic acid receptor RXR-alpha (Homo sapiens) (UniProt P19793); assay: qHTS assay to identify small molecule agonists of the RXR signaling pathway (AID 1159527); conditions: HEK293T RXRa-UAS-bla, beta-lactamase ratio, 16 h; series mostly up to 76.8 µM; note: nearly all actives have a fitted effect of over 35% in size
Sequence (P19793 whole entry, looked up): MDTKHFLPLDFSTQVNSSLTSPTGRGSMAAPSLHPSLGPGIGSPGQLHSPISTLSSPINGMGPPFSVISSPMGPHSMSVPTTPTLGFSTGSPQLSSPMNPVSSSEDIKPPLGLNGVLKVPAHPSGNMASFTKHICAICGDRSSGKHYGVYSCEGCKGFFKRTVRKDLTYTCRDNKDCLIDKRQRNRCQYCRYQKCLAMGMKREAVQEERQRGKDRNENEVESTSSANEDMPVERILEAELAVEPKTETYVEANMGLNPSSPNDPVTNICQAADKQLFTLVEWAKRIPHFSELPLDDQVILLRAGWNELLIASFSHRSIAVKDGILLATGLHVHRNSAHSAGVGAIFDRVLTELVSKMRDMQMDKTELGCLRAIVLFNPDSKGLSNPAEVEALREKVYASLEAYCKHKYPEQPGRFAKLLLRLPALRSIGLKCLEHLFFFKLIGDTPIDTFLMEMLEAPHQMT
Excerpt: U.S. Tox21 Program National Center for Advancing Translational Sciences [NCATS] NIH Chemical Genomics Center [NCGC] U.S. Environmental Protection Agency [EPA] National Institutes of Environmental Health Sciences [NIEHS] National Toxicology Program [NTP] U.S. Food and Drug Administration [FDA] Tox21 Assay Overview: The Retinoid X receptor (RXR), a nuclear hormone receptor expressed in liver, spleen, placenta, epidermis, central nervous system. These receptors are able to form homo and heterodimers with other nuclear receptors and due to this heterodimerizing ability, RXR functions as master regulators producing diverse physiological effects. Three subtypes of RXR exist; alpha, beta and gamma. Retinoid X receptor alpha (RXR-alpha) has potential roles in metabolic signaling pathways, skin alopecia, dermal cysts, cardiac development, insulin sensitization etc. Therefore screening environmental chemicals on RXR-alpha signaling can be used for the studies focused on such therapeutic applications. For quantification of RXR-alpha ligands signaling, GeneBLAzer RXR alpha-UAS-bla HEK 293T (Life Technologies, Carlsbad, CA) cells containing a beta-lactamase reporter-gene under control of Retinoid X receptor-alpha response element were used to screen Tox21 10K library.
Tox21 Assay Protocol Summary: RXR-alpha HEK 293T cells were dispensed at 2,000 cells/6 uL of assay medium containing 2% charcoal-stripped FBS using a Multidrop Combi (ThermoFisher Scientific, Waltham, MA) dispenser. The assay was performed in black wall/clear-bottom 1536-well plates (Greiner Bio-One North America Inc. Monroe, NC). 9-cis retinoic acid was used as a positive control in the agonist mode screen. After the assay plates were incubated at 37 C and 5% CO2 for 5 hr, 23 nL of compounds dissolved in DMSO, positive controls or DMSO only were transferred to the assay plate by a Pintool station (Kalypsys, San Diego, CA). The assay plates were incubated at 37 C and 5% CO2 for 16 hr. One uL of LiveBLAzer B/G FRET substrate (Life Technologies) was added using a Flying Reagent Dispenser (Aurora Discovery, San Diego, CA) and the plates were incubated at room temperature for 2 hr. Fluorescence intensity (405 nm excitation, 460/530 nm emission) was measured using an Envision plate reader (PerkinElmer, Shelton, CT).
Potency is the fitted concentration of half-maximal effect.

SMILES	Potency
Cc1ccc(S(=O)(=O)N=C=O)cc1	inactive
NCCNCCN	inactive
O=C(O)CCCCCCCCC(=O)O	inactive
c1ccc(Oc2ccccc2)cc1	inactive
CCCCCCO	inactive
CCCOC(=O)c1ccccc1	inactive
Cc1ccc2ncccc2c1	inactive and 13.8 µM (active)
CN/C(=C\[N+](=O)[O-])NCCSCc1csc(CN(C)C)n1	inactive
CCOC(=O)c1ccc(N)cc1	inactive
COc1ccc(C)cc1N	inactive
CC(O)CC(C)(C)O (stereo not given)	inactive
O=C(O)Cn1c(=O)n(Cc2ccc(Br)cc2F)c(=O)c2ccc(Cl)cc21	inactive
C=CCc1ccc(OC)c(OC)c1	inactive and 7.76 µM (active)
COc1cc(OC)c(C(=O)CCCN2CCCC2)c(OC)c1	inactive
CCOC(=O)n1ccn(C)c1=S	inactive
O=S(=O)(O)c1ccccc1	inactive
C[C@]12CCC(=O)C=C1CC[C@@H]1[C@@H]2[C@@H](O)C[C@@]2(C)[C@H]1CC[C@]2(O)C(=O)CO	inactive
O=C(O)c1cc2ccccc2cc1O	inactive
CCCCCCCCCCCC(=O)OC	inactive
O=C1CCCC1	inactive

SMILES	Potency
CCO[Si](CCCN)(OCC)OCC	19.5 µM (active) and inactive
O=C(O)c1ccccc1C(=O)O	inactive
CCCCCCCO	inactive
Clc1ccccn1	inactive
O=C(O)c1ccc(C(=O)O)c(C(=O)O)c1	inactive
CC1(C)NC(=O)NC1=O	inactive
Nc1ccc(Cl)c(N)c1	inactive
CC(C)=CCl	inactive
CCNc1ccccc1	inactive
CC(=O)OCc1ccco1	inactive
OCc1ccccc1	inactive
CCCCCCCCCCO	inactive
CNC(=O)Oc1ccc2c(c1)[C@]1(C)CCN(C)[C@@H]1N2C	inactive
CC(=O)OCc1ccccc1	inactive
CCCCOC(=O)c1ccc(N)cc1	inactive
O=C(OCC1CCC2OC2C1)C1CCC2OC2C1 (stereo not given)	inactive
CN1C(=O)CC[C@H]1c1cccnc1	inactive
CCCCC(C=O)CC (stereo not given)	inactive
CC(CCO)CC(C)(C)C (stereo not given)	inactive
O=C1C(c2[nH]c3ccccc3c2O)=Nc2ccccc21	inactive
